Experimental data reported in PubChem BioAssay AID504521 (NMMLSC, 2011).
The list shows a part of the results. Calls of active or inactive are those of the source.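 How the source made its calls: active means compounds whose bead fluorescence drops by more than 37 kMESF across the dose range, marking them as dye quenchers; inactive means the rest.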

experiment: quenching of fluorescent RNA aptamer on beads, dose response, artefact control for GRK2 RNA aptamer inhibitor project, biochemical, cherry pick 1, bead-based flow cytometry (AID 504521); details: active compounds read high

Fluorescence change (kMESF span), inactive:
COc1ccc(N2CCN(C(CNS(=O)(=O)c3ccc(C)cc3)c3ccccc3)CC2)cc1 (stereo not given) 7.4 kMESF
O=C(CCS(=O)(=O)c1ccc(Br)cc1)NCCc1ccc(Cl)cc1 10.9 kMESF
C=C(C)C(=O)Nc1cccc(C2=NOC3(C2)C[C@H](C(N)=O)N(C(=O)C(c2ccccc2)c2ccccc2)C3)c1 (stereo not given in full) -3.5 kMESF
CCN1/C(=C\c2ccc3ccccc3[n+]2CC)Sc2cc(C)ccc21 8.1 kMESF
CCN1/C(=C/c2ccc3ccc(C)cc3[n+]2CC)Sc2ccccc21 -1.6 kMESF
